Activity calls are given as the source filed them.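 The calls were made as follows, unless noted: active = inhibition of the reporter signal at or above 50%; inactive = inhibition below 50%.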

One may read the inhibition as the change of the read-out against control, counted positive when it falls.

The nature of the first experiment: blockers of RIG-like receptor reporter activation – cell-based, Sendai virus stimulus, luciferase, 10K MLSCN set, TLR/RLR signaling modifier project, primary screen (AID 602276;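 active = inhibition at or above 50% at 10 µM; inactive = inhibition below 50%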;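 also: firefly luciferase from ISG56 promoter only with Renilla not read in this screen; 0% = Sendai virus plus DMSO and 100% = medium plus DMSO without virus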). As to conditions: HEK293 RL24 IRF3 luciferase reporter, at 10 µM, stronger effect = higher value. A general note: Reporter assays use an easily measured gene product as a stand-in for the process of interest.
Regarding `COC(=O)c1sc(S(=O)(=O)NCc2cccs2)c(C(=O)OC)c1C`, the inhibition is -0.645% (inactive).
With `CS(=O)(=O)N1CCN(c2ccccc2NC(=O)c2cccs2)CC1`, the inhibition is 11.6% (inactive).
Take `O=C(Nc1ccccc1)C1=C(O)CC(c2ccoc2)CC1=Nc1ccccc1` (stereo not given): the inhibition is 4% (inactive).
On the same count and under the same terms, the value for `CCCCCc1c(C)nc(N2CCc3ccccc32)[nH]c1=O` was 13.9% (inactive); that for `CCOC(=O)c1cccc(NC(=O)CNS(=O)(=O)c2cccs2)c1` was -11.6% (inactive); that for `CN(C)CCCN1C(=O)CSC1c1ccccc1` (stereo not given) was 4.6% (inactive).
As to `COc1cc2c(cc1OC)-c1nnc(-c3cccs3)n1C(C)(C)C2`, the inhibition was 6.77% (inactive).
For `Cn1cc(Br)c(C(=O)NC2CCCCC2)n1`, the inhibition is 7.35% (inactive).
`COC(=O)c1ccc(CNC(=O)CSc2nc3sc(C)c(C)c3c(=O)n2C)o1`: the inhibition is -0.162% (inactive).
As for `Cn1c(=O)c2c(nc(NCCCO)n2C/C=C/c2ccccc2)n(C)c1=O`, the inhibition was 22.3% (inactive).
With `CCOC(=O)N1CCN(CCC(=O)c2ccc(Cl)cc2)CC1`, the inhibition is 2.5% (inactive).
On the same count and under the same terms, the figure for `CCOC(=O)C1CCCN(c2c(NCc3ccco3)c(=O)c2=O)C1` (stereo not given) is -5.89% (inactive); for `CCCCn1c(CNC(=O)CCC)nc2ccccc21` it is 5.22% (inactive); for `CCC(c1nnnn1C(C)(C)C)N1CCN(C2CCCC2)CC1` (stereo not given) it is 16.1% (inactive).
`CC(C)(C)c1nnc(NC(=O)C2CCN(c3ncccn3)CC2)s1`: the inhibition was 5.09% (inactive).
For `CCN1CCN(C(CNC(=O)c2ccc3c(c2)OCO3)c2cccnc2)CC1` (stereo not given), the inhibition is -18.9% (inactive).
As for `COc1ccc(C(=O)CSc2nnc(C3CCCCC3)n2N)c(OC)c1`, the inhibition was 10.3% (inactive).
As for `COC(=O)c1c(NC(=O)CSc2nnnn2C)sc(C)c1C`, the inhibition was -19% (inactive).
On the same count and under the same terms, the value for `CCOC(=O)C(C)(C)Sc1nc2c(cnn2-c2ccc(Cl)cc2)c(=O)[nH]1` was 9.09% (inactive); that for `O=c1ccc2cc3c([nH]c4ccc(Br)cc43)oc-2c1O` was 11.2% (inactive).
For the compound `O=C(OCC(=O)N1CCCC1)c1ccccc1OCc1ccccc1`, the inhibition was -11.3% (inactive).
For the compound `Cc1ccc2cc(CN(Cc3ccc4c(c3)OCO4)Cc3nnnn3Cc3ccco3)c(=O)[nH]c2c1C`, the inhibition is 39.3% (inactive).
For `COc1ccc(Br)cc1S(=O)(=O)N1CC(C)OC(C)C1` (stereo not given), the inhibition is -2.27% (inactive).
Consider `CCc1nnc(NC(=O)c2cc3ccccc3oc2=O)s1`, for which the inhibition was -9.54% (inactive).
Turning to `O=c1c[n+]([O-])c2ccccc2n1OCc1c(F)cccc1F`, the inhibition is 18% (inactive).
`Cc1ccc(-n2cnnn2)c2cccnc12`: the inhibition is 5.45% (inactive).
Regarding `O=C(c1ccc(S(=O)(=O)N2CCOCC2)cc1)N(c1ccc(F)cc1)C1C=CS(=O)(=O)C1` (stereo not given), the inhibition is 3.76% (inactive).
`Cn1c(=O)c2c(nc(CN3CCCCC3)n2CCc2ccccc2)n(C)c1=O`: the inhibition is -6.67% (inactive).
Still for that read-out and setting: the value for `O=C(CCNS(=O)(=O)c1ccc(Cl)cc1)NCc1ccccn1` was 17.1% (inactive); that for `CCOC(=O)CNC(=O)Nc1nnc(-c2ccc(OCC)cc2)o1` was -14.6% (inactive); that for `CN(C)S(=O)(=O)c1ccc(Oc2ccc(S(=O)(=O)N(C)C)cc2)cc1` was -5.78% (inactive).
As to `CCCCc1c(O)nc(N2CCN(Cc3ccccc3)CC2)[nH]c1=O`, the inhibition was 12.1% (inactive).
The same measure, in the same setting: the figure for `CCCc1cc(=O)[nH]c(SCc2ccccc2)n1` is 9.4% (inactive); for `CCOC(=O)N1CCC(c2cc(=O)n3[nH]cc(C(=O)OC)c3n2)CC1` it is 16.5% (inactive).
In the case of `c1ccc(C2(Cn3ccc4ccccc43)OCCO2)cc1`, the inhibition was 4.02% (inactive).
Take `O=C(Nc1ccccc1)N(O)c1ccc(Cl)cc1`: the inhibition was -39.6% (inactive).
With `S=c1[nH]nc(-c2cccc(Br)c2)o1`, the inhibition is 4.14% (inactive).
Regarding `N#CC1=C(N)C(C#N)(C#N)[C@H](c2ccsc2)[C@H]2COCC=C12`, the inhibition was 16.8% (inactive).
Turning to `COC(=O)CCC(=O)Nc1cccc(Br)c1`, the inhibition was 9.55% (inactive).
Take `C=CCOC(=O)C1=C(C)OC(N)=C(C#N)C1c1ccc2c(c1)OCO2` (stereo not given): the inhibition is -2.6% (inactive).

The nature of a further experiment: TLR3 IRF3 reporter activation blockers – cell-based, poly I:C stimulus, luciferase, 10K MLSCN set, primary screen (AID 602277). To be noted: HEK293-TLR3 RL24 IRF3 luciferase reporter, at 10 µM, stronger effect = higher value.
In the case of `COC(=O)c1sc(S(=O)(=O)NCc2cccs2)c(C(=O)OC)c1C`, the inhibition was 30.7% (inactive).
Regarding `CS(=O)(=O)N1CCN(c2ccccc2NC(=O)c2cccs2)CC1`, the inhibition is 18.8% (inactive).
Same read-out and setting: the value for `O=C(Nc1ccccc1)C1=C(O)CC(c2ccoc2)CC1=Nc1ccccc1` (stereo not given) was 16.9% (inactive); that for `CCCCCc1c(C)nc(N2CCc3ccccc32)[nH]c1=O` was -33.8% (inactive).
`CCOC(=O)c1cccc(NC(=O)CNS(=O)(=O)c2cccs2)c1`: the inhibition is -10.2% (inactive).
Consider `CN(C)CCCN1C(=O)CSC1c1ccccc1` (stereo not given), for which the inhibition was 35.9% (inactive).
On the same count and under the same terms, the figure for `COc1cc2c(cc1OC)-c1nnc(-c3cccs3)n1C(C)(C)C2` is 18.5% (inactive); for `Cn1cc(Br)c(C(=O)NC2CCCCC2)n1` it is 5.88% (inactive).
Take `COC(=O)c1ccc(CNC(=O)CSc2nc3sc(C)c(C)c3c(=O)n2C)o1`: the inhibition was 29.6% (inactive).
On to `Cn1c(=O)c2c(nc(NCCCO)n2C/C=C/c2ccccc2)n(C)c1=O`, for which the inhibition is 34.2% (inactive).
Still for that read-out and setting: the value for `CCOC(=O)N1CCN(CCC(=O)c2ccc(Cl)cc2)CC1` was 2.89% (inactive); that for `CCOC(=O)C1CCCN(c2c(NCc3ccco3)c(=O)c2=O)C1` (stereo not given) was 16.5% (inactive); that for `CCCCn1c(CNC(=O)CCC)nc2ccccc21` was 31.7% (inactive).
Same read-out and setting: the value for `CCC(c1nnnn1C(C)(C)C)N1CCN(C2CCCC2)CC1` (stereo not given) was 9.37% (inactive); that for `CC(C)(C)c1nnc(NC(=O)C2CCN(c3ncccn3)CC2)s1` was 31.5% (inactive).
Consider `CCN1CCN(C(CNC(=O)c2ccc3c(c2)OCO3)c2cccnc2)CC1` (stereo not given), for which the inhibition is -1.81% (inactive).
Turning to `COc1ccc(C(=O)CSc2nnc(C3CCCCC3)n2N)c(OC)c1`, the inhibition is 11.5% (inactive).
On to `COC(=O)c1c(NC(=O)CSc2nnnn2C)sc(C)c1C`, for which the inhibition is -14.9% (inactive).
As to `CCOC(=O)C(C)(C)Sc1nc2c(cnn2-c2ccc(Cl)cc2)c(=O)[nH]1`, the inhibition is 16.7% (inactive).
`O=c1ccc2cc3c([nH]c4ccc(Br)cc43)oc-2c1O`: the inhibition is 24.2% (inactive).
`O=C(OCC(=O)N1CCCC1)c1ccccc1OCc1ccccc1`: the inhibition is 6.16% (inactive).
Consider `Cc1ccc2cc(CN(Cc3ccc4c(c3)OCO4)Cc3nnnn3Cc3ccco3)c(=O)[nH]c2c1C`, for which the inhibition was 79.5% (active).
As for `COc1ccc(Br)cc1S(=O)(=O)N1CC(C)OC(C)C1` (stereo not given), the inhibition is 9.82% (inactive).
Still for that read-out and setting: the figure for `CCc1nnc(NC(=O)c2cc3ccccc3oc2=O)s1` is -77.5% (inactive).
For `O=c1c[n+]([O-])c2ccccc2n1OCc1c(F)cccc1F`, the inhibition is 24.8% (inactive).
For the compound `Cc1ccc(-n2cnnn2)c2cccnc12`, the inhibition is 27.7% (inactive).
For `O=C(c1ccc(S(=O)(=O)N2CCOCC2)cc1)N(c1ccc(F)cc1)C1C=CS(=O)(=O)C1` (stereo not given), the inhibition is 13.3% (inactive).
`Cn1c(=O)c2c(nc(CN3CCCCC3)n2CCc2ccccc2)n(C)c1=O`: the inhibition was -8.47% (inactive).
In the case of `O=C(CCNS(=O)(=O)c1ccc(Cl)cc1)NCc1ccccn1`, the inhibition was 21.6% (inactive).
`CCOC(=O)CNC(=O)Nc1nnc(-c2ccc(OCC)cc2)o1`: the inhibition was -13.9% (inactive).
Take `CN(C)S(=O)(=O)c1ccc(Oc2ccc(S(=O)(=O)N(C)C)cc2)cc1`: the inhibition was -20.3% (inactive).
`CCCCc1c(O)nc(N2CCN(Cc3ccccc3)CC2)[nH]c1=O`: the inhibition is 13.6% (inactive).
Regarding `CCCc1cc(=O)[nH]c(SCc2ccccc2)n1`, the inhibition is 30% (inactive).
As for `CCOC(=O)N1CCC(c2cc(=O)n3[nH]cc(C(=O)OC)c3n2)CC1`, the inhibition is 35.8% (inactive).
For `c1ccc(C2(Cn3ccc4ccccc43)OCCO2)cc1`, the inhibition is 12% (inactive).
With `O=C(Nc1ccccc1)N(O)c1ccc(Cl)cc1`, the inhibition is -78.3% (inactive).
On the same count and under the same terms, the figure for `S=c1[nH]nc(-c2cccc(Br)c2)o1` is 8.86% (inactive); for `N#CC1=C(N)C(C#N)(C#N)[C@H](c2ccsc2)[C@H]2COCC=C12` it is 25.2% (inactive); for `COC(=O)CCC(=O)Nc1cccc(Br)c1` it is 17.4% (inactive).
The same measure, in the same setting: the value for `C=CCOC(=O)C1=C(C)OC(N)=C(C#N)C1c1ccc2c(c1)OCO2` (stereo not given) was 7.38% (inactive).

The record behind these values is PubChem BioAssay.
